From the supplement of paper PMC6607015
Structures can show the parent of a compound that is named as a salt.

How the values were obtained:
Conditions in all cases: compound concentration in added solution (µM; 5 µl added to 20 µl cells): 10; 18 h
[1] = system: A431; assay: LBPA endosome anti-LBPA integrated intensity (sum per cell), Z-score; higher = more LBPA staining
Outline: (§1)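 Four 20× images per well were taken of HeLa MZ or A431 cells that had been seeded at 3,500 per well in 20 µl onto 5 µl of 10 µM compound solution in duplicate 384-well imaging plates. Before imaging, cells were incubated 18 h, fixed in 4% PFA and stained with 6C4 anti-LBPA antibody, filipin, propidium iodide and CellTracker green. Values are Z-scores normalised in AcuityXpress from MetaXpress-derived per-cell integrated LBPA or filipin intensity, either whole-cell or within LBPA endosomes.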

[2] = system: HeLa MZ; assay: as above
Outline: as §1

[3] = system: A431; assay: whole-cell filipin (free cholesterol) integrated intensity, Z-score; higher = more cholesterol staining
Outline: as §1

[4] = system: HeLa MZ; assay: as above
Outline: as §1

[5] = system: A431; assay: filipin (cholesterol) integrated intensity within LBPA endosomes, Z-score; higher = more cholesterol in LBPA endosomes
Outline: as §1

[6] = system: HeLa MZ; assay: as above
Outline: as §1

| SMILES | LBPA endosome anti-LBPA integrated intensity (z-score) [1] | LBPA endosome anti-LBPA integrated intensity (z-score) [2] | whole-cell filipin (z-score) [3] | whole-cell filipin (z-score) [4] | filipin (z-score) [5] | filipin (z-score) [6] |
| --- | --- | --- | --- | --- | --- | --- |
| Oc1ccc(OCc2ccccc2)cc1 [Monobenzone] | -0.343 | 2.16 | 2.23 | 2.56 | -0.548 | -0.736 |
| C#C[C@]1(OC(C)=O)CC[C@H]2[C@@H]3CCC4=C[C@@H](OC(C)=O)CC[C@@H]4[C@H]3CC[C@@]21C [Ethynodiol diacetate] | -0.254 | 0.88 | 0.227 | 0.371 | -0.191 | -0.00334 |
| c1ccc([C@H]2CN3CCSC3=N2)cc1 [Levamisole hydrochloride] | -0.398 | 0.59 | -0.758 | -0.886 | -0.52 | -0.182 |
| CC[N+](C)(C)c1cccc(O)c1 [Edrophonium chloride] | -0.613 | -1.29 | -0.969 | -0.842 | -0.456 | -0.596 |
| CC(C)NCC(O)c1ccc(O)c(O)c1 (single isomer, unassigned; (+)) [(+)-Isoproterenol (+)-bitartrate salt] | -0.327 | 0.363 | -0.262 | -0.346 | -0.516 | -0.475 |
| CN1CCN(c2c(F)cc3c(=O)c(C(=O)O)cn4c3c2SCC4)CC1 [Rufloxacin] | -0.614 | -0.736 | 0.0183 | -0.289 | -0.534 | -0.17 |
| Cc1c(O)c(=O)n(-c2ccccc2)n1C [Antipyrine, 4-hydroxy] | -0.407 | -0.193 | -0.48 | 0.114 | -0.485 | -0.43 |
| CN(CCOc1ccc(CC2SC(=O)NC2=O)cc1)c1ccccn1 (stereo not drawn) [Rosiglitazone Hydrochloride] | -0.367 | 0.286 | 0.193 | 0.897 | -0.277 | -0.0127 |
| CCCNCC(O)COc1ccccc1C(=O)CCc1ccccc1 (stereo not drawn) [Propafenone hydrochloride] | 3.53 | 1.93 | 2.04 | 1.83 | 2.65 | 2.28 |
| CS(=O)(=O)c1ccc(C2=C(c3ccccc3)C(=O)OC2)cc1 [Rofecoxib] | -0.672 | -1.7 | -1.07 | -0.451 | -0.59 | -0.599 |
| Nc1cc(C(Cl)=C(Cl)Cl)c(S(N)(=O)=O)cc1S(N)(=O)=O [Clorsulon] | -0.372 | 0.212 | -0.73 | -0.454 | -0.454 | -0.586 |
| N=C(N)NC(=O)c1nc(Cl)c(N)nc1N [Amiloride hydrochloride dihydrate] | -0.438 | -0.561 | -0.785 | -0.475 | -0.486 | -0.551 |
| CCn1cc(C(=O)O)c(=O)c2cc(F)c(N3CCNCC3)cc21 [Norfloxacin] | -0.548 | -0.705 | -0.938 | -1.18 | -0.584 | -0.612 |
| Cc1onc(-c2ccccc2Cl)c1C(=O)N[C@@H]1C(=O)N2[C@@H]1SC(C)(C)[C@@H]2C(=O)O [Cloxacillin sodium salt] | -0.451 | -0.521 | -0.641 | -0.277 | -0.516 | -0.434 |
| CC1(C)S[C@@H]2[C@H](NC(=O)[C@H](N)c3ccccc3)C(=O)N2[C@H]1C(=O)OC1OC(=O)c2ccccc21 (stereo partly drawn) [Talampicillin hydrochloride] | -0.446 | 0.322 | -0.121 | 0.482 | -0.392 | -0.35 |
| Cc1oncc1C(=O)Nc1ccc(C(F)(F)F)cc1 [Leflunomide] | -0.572 | -0.48 | -0.143 | -0.573 | -0.693 | -0.555 |
| CCCCC1C(=O)N(c2ccccc2)N(c2ccc(O)cc2)C1=O (stereo not drawn) [Oxyphenbutazone] | -0.518 | -0.9 | 0.131 | 0.127 | -0.41 | -0.527 |
| CN1[C@@H]2CC[C@H]1C[C@@H](OC(=O)c1c[nH]c3ccccc13)C2 [Tropisetron HCl] | -0.35 | 0.869 | -0.234 | -0.504 | -0.29 | 0.0878 |
| CC(C)(C)NC[C@H](O)c1ccc(O)c(CO)c1 [Levalbuterol hydrochloride] | -0.401 | -1.22 | 0.171 | -0.774 | -0.471 | -0.476 |
| CC(Cc1cccc(C(F)(F)F)c1)NCCOC(=O)c1ccccc1 (stereo not drawn) [Benfluorex hydrochloride] | -0.077 | -0.59 | -0.118 | 0.0685 | -0.352 | -0.573 |
| NC12CC3CC(CC(C3)C1)C2 [Adamantamine fumarate] | -0.644 | -1.51 | -0.89 | -0.605 | -0.499 | -0.616 |
| CCN1CCCC(OC(=O)C(c2ccccc2)c2ccccc2)C1 (stereo not drawn) [Piperidolate hydrochloride] | 1.4 | 1.47 | 1.77 | 1.11 | 1.7 | 0.861 |
| OC[C@H]1O[C@@H](Oc2ccc(O)cc2)[C@H](O)[C@@H](O)[C@@H]1O [Arbutin] | -0.459 | 0.327 | -0.0729 | -0.0721 | -0.436 | -0.605 |
| Cc1cn([C@H]2C=C[C@@H](CO)O2)c(=O)[nH]c1=O [Stavudine] | -0.301 | 0.24 | 0.0526 | 0.186 | -0.48 | -0.475 |

| SMILES | LBPA endosome anti-LBPA integrated intensity (z-score) [1] | LBPA endosome anti-LBPA integrated intensity (z-score) [2] | whole-cell filipin (z-score) [3] | whole-cell filipin (z-score) [4] | filipin (z-score) [5] | filipin (z-score) [6] |
| --- | --- | --- | --- | --- | --- | --- |
| COC(c1ccccc1)(c1ccccc1)[C@H](Oc1nc(C)cc(C)n1)C(=O)O [Ambrisentan] | -0.48 | -0.16 | -0.0813 | 1.12 | -0.393 | -0.359 |
| COc1cc([S+](C)[O-])ccc1-c1nc2cccnc2[nH]1 (stereo not drawn) [Sulmazole] | -0.64 | -1.23 | -0.818 | -0.362 | -0.483 | -0.399 |
| O=C1Nc2ccc(Cl)cc2[C@@](C#CC2CC2)(C(F)(F)F)O1 [Efavirenz] | -0.71 | -0.896 | -0.938 | -0.668 | -0.569 | -0.836 |
| COc1ccc(CCN(C)CCCC(C#N)(c2ccc(OC)c(OC)c2)C(C)C)cc1OC (stereo not drawn) [Verapamil hydrochloride] | 2.51 | 2.93 | 2.24 | 0.413 | 2.46 | 1.49 |
| CC(Oc1c(Cl)cccc1Cl)C1=NCCN1 (stereo not drawn) [Lofexidine] | -0.44 | 0.792 | -0.761 | -0.717 | -0.424 | -0.23 |
| CCCCOC(=O)c1ccc(O)cc1 [Butylparaben] | -0.425 | -0.532 | -0.203 | -0.161 | -0.376 | -0.449 |
| Cc1ccc(NC(=O)c2ccc(CN3CCN(C)CC3)cc2)cc1Nc1nccc(-c2cccnc2)n1 [Imatinib] | 3.97 | 1.01 | 2.96 | 3.48 | 4.02 | 3.74 |
| NS(=O)(=O)c1cc(C(=O)O)cc(N2CCCC2)c1Oc1ccccc1 [Piretanide] | -0.606 | -1.16 | -0.2 | 0.517 | -0.411 | -0.576 |
| Cc1cnc(C(=O)NCCc2ccc(S(=O)(=O)NC(=O)NC3CCCCC3)cc2)cn1 [Glipizide] | -0.539 | 0.251 | -1.07 | -1.32 | -0.587 | -0.757 |
| CCn1nc(C(=O)O)c(=O)c2cc3c(cc21)OCO3 [Cinoxacin] | -0.298 | 0.452 | -0.393 | -0.0614 | -0.442 | -0.322 |
| C/C=C(/C(=C/C)c1ccc(O)cc1)c1ccc(O)cc1 [Dienestrol] | -0.546 | -0.673 | -0.449 | -0.338 | -0.497 | -0.451 |
| CN(C/C=C/c1ccccc1)Cc1cccc2ccccc12 [Naftifine hydrochloride] | -0.115 | -0.525 | 0.224 | -0.277 | -0.136 | -0.339 |
| CC(C)NC(=N)NC(=N)Nc1ccc(Cl)cc1 [Proguanil hydrochloride] | -0.302 | 1.15 | -0.0125 | 0.372 | -0.375 | -0.0535 |
| COc1ccccc1N1CCN(CC(O)COc2cccc3ccccc23)CC1 (stereo not drawn) [Naftopidil dihydrochloride] | 0.776 | 1.7 | 0.857 | 0.537 | 0.575 | 0.742 |
| CCCNC(C)C(=O)Nc1ccccc1C (stereo not drawn) [Prilocaine hydrochloride] | -0.398 | -0.0706 | -0.685 | -0.312 | -0.467 | -0.406 |
| CCCC(=O)Nc1ccc(OCC(O)CNC(C)C)c(C(C)=O)c1 (stereo not drawn) [Acebutolol hydrochloride] | -0.335 | -0.6 | -0.712 | -0.665 | -0.476 | -0.408 |
| NC(=O)c1cc[n+](CC2=C(C(=O)[O-])N3C(=O)[C@@H](NC(=O)[C@@H](c4ccccc4)S(=O)(=O)O)[C@H]3SC2)cc1 [Cefsulodin sodium salt] | -0.471 | -0.634 | -0.331 | -0.0382 | -0.357 | -0.398 |
| CC1(C)S[C@@H]2[C@H](NC(=O)Cc3ccccc3)C(=O)N2[C@H]1C(=O)O [Benzylpenicillin sodium] | -0.349 | 1.42 | -0.101 | 2.18 | -0.427 | -0.552 |
| CN[C@H](CC(C)C)C(=O)N[C@H]1C(=O)N[C@@H](CC(N)=O)C(=O)N[C@H]2C(=O)N[C@H]3C(=O)N[C@H](C(=O)N[C@H](C(=O)O)c4cc(O)cc(O)c4-c4cc3ccc4O)[C@H](O)c3ccc(c(Cl)c3)Oc3cc2cc(c3O[C@@H]2O[C@H](CO)[C@@H](O)[C@H](O)[C@H]2O[C@H]2C[C@](C)(N)[C@H](O)[C@H](C)O2)Oc2ccc(cc2Cl)[C@H]1O [Vancomycin hydrochloride] | -0.435 | -0.0824 | -0.355 | -0.041 | -0.42 | -0.35 |
| COc1cc(NS(=O)(=O)c2ccc(N)cc2)nc(OC)n1 [Sulfadimethoxine] | -0.522 | -0.857 | -0.62 | 0.132 | -0.482 | -0.404 |
| COC(=O)C1=C(C)NC(C)=C(C(=O)OC(C)C)C1c1cccc2nonc12 (stereo not drawn) [Isradipine] | -0.123 | 0.656 | 0.258 | -0.179 | -0.13 | -0.161 |
| CCCCC(C)(O)C/C=C/[C@H]1[C@H](O)CC(=O)[C@@H]1CCCCCCC(=O)OC (mixture of isomers) [Misoprostol] | -0.446 | -0.811 | 0.395 | -0.741 | -0.436 | -0.608 |
| CO[C@@]1(NC(=O)CSCC#N)C(=O)N2C(C(=O)O)=C(CSc3nnnn3C)CS[C@@H]21 [Cefmetazole sodium salt] | -0.329 | 0.139 | -0.215 | -0.0972 | -0.434 | -0.479 |
| C[C@H]1[C@H](NC(=O)/C(=N\OC(C)(C)C(=O)O)c2csc(N)n2)C(=O)N1S(=O)(=O)O [Aztreonam] | -0.461 | -0.629 | -0.642 | -0.428 | -0.521 | -0.607 |
